Experimental data taken from PubChem BioAssay.
For part of these data: Potency and affinity values are given separately. The source made the active and inactive calls.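 Rule for the calls, unless noted: active = calcium signal cut by more than 3 SD below the full-agonist control yet still positive, in both repeats and the earlier primary screen; inactive = the rest.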

Key:
[1] = system: TRPC4 beta (transient receptor potential cation channel C4), mouse; test: TRPC4 cation channel opening, retest – cell-based, Fluo4 calcium, HEK293 TRPC4beta/mu-opioid, duplicates, 10 µM, confirmation (AID 2426;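 active = fluorescence ratio normalized to control raised more than 50% in primary screen plus both repeat runs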;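 for activation: percent rise of integrated ratio over buffer wells lacking compound which define 0%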); settings: Fluo4 calcium fluorescence, at 10 µM; stronger effect = higher value
[2] = system: transient receptor potential cation channel C4 beta (TRPC4), mouse; test: TRPC4 cation channel opening, second retest – cell-based, second round, Fluo4, HEK293 TRPC4beta/mu-opioid, 1 µM, confirmation (AID 2461;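 active = primary screen active and over 50% activation in each of two duplicate runs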;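 for activation: 0% = wells without test compound as baseline of integrated fluorescence ratio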); settings: Fluo4 calcium fluorescence, at 1 µM; stronger effect = higher value
[3] = system: TRPC4 (transient receptor potential cation channel C4 beta), mouse; test: potentiation of DAMGO EC20 TRPC4 response – cell-based, second round, Fluo-4, HEK293 TRPC4beta/mu-opioid, 1 µM, confirmation (AID 2554;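 active = primary screen hit whose fluorescence ratio, in both repeats, exceeds the weak agonist control mean by 3 SD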); settings: DAMGO EC20, Fluo-4 calcium flux, at 1 µM; stronger effect = higher value
[4] = system: TRPC4 beta (transient receptor potential cation channel C4), mouse; test: potentiation of DAMGO EC20 TRPC4 response – cell-based, Fluo-4, HEK293 TRPC4beta/mu-opioid, confirmation (AID 2555;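 active = primary screen hit whose calcium fluorescence ratio, in both repeats, exceeds the weak agonist control mean by 3 SD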); settings: DAMGO EC20, Fluo-4 calcium flux, at 10 µM; stronger effect = higher value
[5] = target: Short transient receptor potential channel 4 (Mus musculus) (UniProt Q9QUQ5); test: blockers of DAMGO-evoked TRPC4 calcium flux – cell-based, Fluo4, HEK293 TRPC4beta/mu-opioid, confirmation (AID 2636); settings: at 10 µM; stronger effect = higher value
Sequence of Short transient receptor potential channel 4 (Mus musculus) (Q9QUQ5 whole entry, looked up): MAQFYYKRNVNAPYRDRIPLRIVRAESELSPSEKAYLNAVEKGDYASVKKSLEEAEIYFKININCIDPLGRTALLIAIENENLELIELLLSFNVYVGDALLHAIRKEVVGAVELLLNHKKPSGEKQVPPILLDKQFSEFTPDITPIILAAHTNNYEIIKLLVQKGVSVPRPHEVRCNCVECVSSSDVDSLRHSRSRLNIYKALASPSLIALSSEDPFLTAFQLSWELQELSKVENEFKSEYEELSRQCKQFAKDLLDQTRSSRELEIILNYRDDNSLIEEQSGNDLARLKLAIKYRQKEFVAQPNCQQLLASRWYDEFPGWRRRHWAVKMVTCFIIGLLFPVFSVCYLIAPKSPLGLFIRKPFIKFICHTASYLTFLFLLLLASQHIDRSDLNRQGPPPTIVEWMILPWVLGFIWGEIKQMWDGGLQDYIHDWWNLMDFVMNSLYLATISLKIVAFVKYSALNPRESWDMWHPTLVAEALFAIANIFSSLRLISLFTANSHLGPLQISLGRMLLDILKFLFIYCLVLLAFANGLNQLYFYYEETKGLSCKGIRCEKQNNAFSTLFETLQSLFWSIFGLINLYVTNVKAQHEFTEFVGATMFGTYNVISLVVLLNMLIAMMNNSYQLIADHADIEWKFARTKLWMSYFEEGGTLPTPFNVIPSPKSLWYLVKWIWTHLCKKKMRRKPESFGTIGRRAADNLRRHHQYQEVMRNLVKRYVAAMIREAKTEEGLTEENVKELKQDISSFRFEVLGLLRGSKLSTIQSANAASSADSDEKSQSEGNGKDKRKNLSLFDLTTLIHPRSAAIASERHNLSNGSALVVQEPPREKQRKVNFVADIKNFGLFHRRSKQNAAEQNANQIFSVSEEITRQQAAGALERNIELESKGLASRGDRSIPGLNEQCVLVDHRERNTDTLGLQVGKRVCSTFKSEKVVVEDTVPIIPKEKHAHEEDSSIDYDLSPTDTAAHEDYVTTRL

[6] = target: Short transient receptor potential channel 4 (Mus musculus) (UniProt Q9QUQ5); test: blockers of DAMGO-evoked TRPC4 calcium flux – cell-based, second round, Fluo4, HEK293 TRPC4beta/mu-opioid, 1 µM, confirmation (AID 2637;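 active = calcium signal ratio cut to more than 3 SD under the fully stimulated control mean yet still positive, in both repeats and the primary screen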); settings: at 1 µM; stronger effect = higher value
[7] = target: Short transient receptor potential channel 4 (Mus musculus) (UniProt Q9QUQ5); test: potentiation of DAMGO-evoked TRPC4 calcium signal – cell-based, HEK293 TRPC4/mu-opioid, Fluo-4 calcium, EC20 DAMGO, dose response (AID 434941;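 active = earlier screen potentiator hit that boosts the TRPC4 ion channel at some dose, with a dose response; inactive = no potentiation, no dose response, or not a prior hit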;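 note: calcium entry triggered by an EC20 dose of DAMGO at the co-expressed mu-opioid receptor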)
[8] = target: Short transient receptor potential channel 4 (Mus musculus) (UniProt Q9QUQ5); test: block of DAMGO-driven TRPC4 calcium entry – cell-based, HEK293 TRPC4/mu-opioid, Fluo-4 calcium, dose response (AID 434942;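 active = primary screen inhibitor hit that blocks the TRPC4 channel at some tested dose, yielding a dose curve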)
[9] = target: Short transient receptor potential channel 6 (Mus musculus) (UniProt Q61143); test: TRPC6 blockade by TRPC4 inhibitor hits – cell-based, HEK293, membrane potential dye, duplicate, selectivity assay for TRPC4 inhibitor project, confirmation (AID 434948;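 active = active in primary screen and both duplicates, each dropping signal beyond three positive-control SD with fluorescence still positive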); settings: HEK293 TRPC6, membrane potential dye fluorescence, at 10 µM, stimulated with maximal-effect acetylcholine; stronger effect = higher value
Sequence of Short transient receptor potential channel 6 (Mus musculus) (Q61143 whole entry, looked up): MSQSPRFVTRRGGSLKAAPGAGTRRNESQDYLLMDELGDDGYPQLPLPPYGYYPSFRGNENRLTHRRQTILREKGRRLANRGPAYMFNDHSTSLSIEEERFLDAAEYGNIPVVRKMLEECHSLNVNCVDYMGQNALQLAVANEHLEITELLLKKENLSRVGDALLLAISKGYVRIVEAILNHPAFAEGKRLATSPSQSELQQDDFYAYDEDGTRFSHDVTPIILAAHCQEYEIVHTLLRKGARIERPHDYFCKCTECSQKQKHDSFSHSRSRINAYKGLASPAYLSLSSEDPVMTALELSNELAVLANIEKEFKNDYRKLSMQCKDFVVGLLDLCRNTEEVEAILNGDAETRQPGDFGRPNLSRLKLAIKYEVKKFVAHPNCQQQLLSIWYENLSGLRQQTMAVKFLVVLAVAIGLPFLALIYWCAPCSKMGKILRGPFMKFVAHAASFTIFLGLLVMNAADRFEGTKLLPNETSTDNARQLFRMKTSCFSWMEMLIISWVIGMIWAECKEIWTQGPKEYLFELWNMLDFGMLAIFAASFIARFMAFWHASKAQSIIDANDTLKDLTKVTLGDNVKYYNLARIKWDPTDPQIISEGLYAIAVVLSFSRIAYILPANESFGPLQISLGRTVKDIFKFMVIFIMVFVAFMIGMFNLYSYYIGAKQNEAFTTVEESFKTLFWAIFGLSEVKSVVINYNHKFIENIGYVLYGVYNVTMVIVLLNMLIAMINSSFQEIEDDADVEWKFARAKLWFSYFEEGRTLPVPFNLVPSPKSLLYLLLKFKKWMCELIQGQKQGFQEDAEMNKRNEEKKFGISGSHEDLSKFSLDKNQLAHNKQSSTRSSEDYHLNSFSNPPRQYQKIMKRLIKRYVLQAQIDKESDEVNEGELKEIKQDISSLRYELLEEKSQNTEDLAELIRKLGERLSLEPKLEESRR

[10] = target: Short transient receptor potential channel 6 (Mus musculus) (UniProt Q61143); test: TRPC6 opening by TRPC4 activator hits – cell-based, HEK293, membrane potential dye, duplicate, selectivity assay for TRPC4 activator project, confirmation (AID 434950;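 active = membrane potential signal rise above negative control mean plus 3 SD in both duplicates, also active in the earlier TRPC4 screen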;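 for activation: 0% = buffer only wells and 100% = acetylcholine maximal-effect wells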); settings: HEK293 TRPC6, membrane potential fluorescence, at 10 µM; activation: stronger effect = higher value; outcome: activation
[11] = target: Short transient receptor potential channel 6 (Mus musculus) (UniProt Q61143); test: positive modulators of mouse TRPC6 channel – HEK293 cells, membrane potential dye, duplicate, selectivity assay for TRPC4 potentiator project, confirmation (AID 434952;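 active = compound raising the membrane signal above positive-control mean plus 3 SD in both repeats, and a primary screen hit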); settings: HEK293 TRPC6, membrane potential dye fluorescence, at 10 µM, maximal acetylcholine added after compound; stronger effect = higher value
[12] = target: Short transient receptor potential channel 4 (Mus musculus) (UniProt Q9QUQ5); test: calcium flux activators in TRPC4/5HT1a cells, counter-screen for TRPC4 activator project, cell-based, second counter screen, HEK293 TRPC4/5HT1a, Fluo-4 (AID 434977;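 active = calcium signal rise above buffer-control mean plus 5 SD in both duplicates, and also a hit in the primary screen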;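 for activation: plate controls were assay buffer for no effect and maximal serotonin response for full effect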); settings: Fluo-4 calcium flux, at 10 µM; stronger effect = higher value
[13] = serotonin-gated TRPC4 signal block – cell-based, second counter screen, HEK293 TRPC4/5HT1a, Fluo-4, counter-screen for TRPC4 inhibitor project, confirmation (AID 434978;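 active = primary screen active whose calcium signal fell more than 3 SD beyond the full-serotonin control mean in both duplicate plates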;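 note: serotonin given first at submaximal then at maximal dose after compound preincubation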); settings: Fluo-4 calcium flux, at 10 µM, serotonin added to trigger calcium flux; stronger effect = higher value
[14] = system: TRPC4 (mouse), co-expressed with 5HT1a in HEK293; test: enhancement of serotonin-evoked TRPC4 response – cell-based, second counter screen, HEK293 TRPC4/5HT1a, Fluo-4, counter-screen for TRPC4 potentiator project, confirmation (AID 434979;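 active = signal rise over 3 SD above mean of control wells given weak agonist, in both repeats and first screen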); settings: Fluo-4 calcium flux, at 10 µM, serotonin added at its EC20 dose; stronger effect = higher value
[15] = nonspecific calcium rise without TRPC4 – cell-based, HEK293 mu-opioid receptor line, counter-screen for TRPC4 activator project, confirmation (AID 449723;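 active = hit in primary screen, with calcium signal over 5 SD above buffer well mean in both duplicates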;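 note: counter screen cells carry the mu-opioid receptor alone and lack TRPC4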); settings: HEK293 mu-opioid cells, Fluo-4 calcium fluorescence, at 10 µM; stronger effect = higher value
[16] = nonspecific potentiation of DAMGO calcium response – cell-based, HEK293 mu-opioid receptor line, counter-screen for TRPC4 allosteric potentiator project, confirmation (AID 449724;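 active = calcium signal rise more than 3 SD above the low-dose agonist control mean, in both duplicate plates and the primary screen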); settings: HEK293 mu-opioid receptor cells, Fluo-4 calcium flux, at 10 µM, compound added before EC20 DAMGO stimulus; stronger effect = higher value

CN(CCOc1ccc(Cl)cc1)CC(O)c1ccccc1 (stereo not given)
active: activation [1] 76% | activation [10] 52.5% | activation [12] 13.9%
inactive: outcome [2] | outcome [3] | outcome [4] | outcome [5] | outcome [6] | outcome [7] | outcome [8] | outcome [9] | outcome [11] | outcome [13] | outcome [14] | outcome [15] | outcome [16]

Cc1cccc(NC(=S)NCC(c2cccnc2)N(C)C)c1C (stereo not given)
inactive: outcome [3] | outcome [4] | outcome [5] | outcome [6] | outcome [7] | outcome [8] | outcome [9] | outcome [10] | outcome [11] | outcome [12] | outcome [13] | outcome [14] | outcome [15] | outcome [16]
active: activation [1] 82% | activation [2] 106%

COc1ccc(C(CNC(=O)c2cccc(S(=O)(=O)NCc3ccccc3)c2)N(C)C)cc1 (stereo not given)
active: activation [1] 129% | activation [2] 61% | activation [10] 38%
inactive: outcome [3] | outcome [4] | outcome [5] | outcome [6] | outcome [7] | outcome [8] | outcome [9] | outcome [11] | outcome [12] | outcome [13] | outcome [14] | outcome [15] | outcome [16]

Cc1cc(C)n(-c2nc(SCCN(C)C)c3c4c(sc3n2)CCCC4)n1
inactive: outcome [2] | outcome [3] | outcome [4] | outcome [5] | outcome [6] | outcome [7] | outcome [8] | outcome [9] | outcome [10] | outcome [11] | outcome [12] | outcome [13] | outcome [14] | outcome [15] | outcome [16]
active: activation [1] 162%

COc1ccc(C2Nc3ccccc3C(=O)N2Cc2ccco2)cc1COc1ccc(NC(C)=O)cc1 (stereo not given)
inactive: outcome [1] | outcome [2] | outcome [3] | outcome [4] | outcome [5] | outcome [6] | outcome [7] | outcome [8] | outcome [9] | outcome [11] | outcome [12] | outcome [13] | outcome [14] | outcome [15] | outcome [16]
active: activation [10] 29%

O=C(NCCc1ccccn1)c1ccc(OC2CCN(CCc3ccccc3)CC2)cc1
active: activation [1] 76% | activation [10] 44.5%
inactive: outcome [2] | outcome [3] | outcome [4] | outcome [5] | outcome [6] | outcome [7] | outcome [8] | outcome [9] | outcome [11] | outcome [12] | outcome [13] | outcome [14] | outcome [15] | outcome [16]

CCCC(=O)NC(C)C(c1cccs1)N1CCN(c2ccccc2)CC1 (stereo not given)
inactive: outcome [1] | outcome [2] | outcome [3] | outcome [4] | outcome [5] | outcome [6] | outcome [7] | outcome [8] | outcome [9] | outcome [11] | outcome [12] | outcome [13] | outcome [14] | outcome [15] | outcome [16]
active: activation [10] 38.5%

O=C(NNC(=S)NC(=O)c1ccccc1Cl)c1cccc([N+](=O)[O-])c1
inactive: outcome [2] | outcome [3] | outcome [4] | outcome [5] | outcome [6] | outcome [7] | outcome [8] | outcome [9] | outcome [11] | outcome [13] | outcome [14] | outcome [16]
active: activation [1] 120% | activation [10] 29% | activation [12] 77.4% | activation [15] 23%

O=C(c1c(F)cccc1F)N1CCN(c2ncc(Br)cn2)CC1
inactive: outcome [3] | outcome [4] | outcome [5] | outcome [6] | outcome [7] | outcome [8] | outcome [9] | outcome [11] | outcome [13] | outcome [14] | outcome [15] | outcome [16]
active: activation [1] 158% | activation [2] 86% | activation [10] 34% | activation [12] 68.5%

Cn1c(-c2cccc3ccccc23)n[nH]c1=S
active: activation [1] 117% | activation [2] 97% | activation [12] 30.5%
inactive: outcome [3] | outcome [4] | outcome [5] | outcome [6] | outcome [7] | outcome [8] | outcome [9] | outcome [10] | outcome [11] | outcome [13] | outcome [14] | outcome [15] | outcome [16]

COc1cc(C(=O)NC(=S)NNC(=O)[C@H]2C[C@@H]2c2ccccc2)cc(OC)c1OC
inactive: outcome [2] | outcome [3] | outcome [4] | outcome [5] | outcome [6] | outcome [7] | outcome [8] | outcome [9] | outcome [11] | outcome [13] | outcome [14] | outcome [16]
active: activation [1] 59% | activation [10] 34% | activation [12] 63.3% | activation [15] 13.1%

CCN1CCN(c2c(Cl)cccc2NC(=O)c2ccc3nsnc3c2)CC1
inactive: outcome [2] | outcome [5] | outcome [6] | outcome [7] | outcome [8] | outcome [9] | outcome [10] | outcome [11] | outcome [12] | outcome [13] | outcome [14] | outcome [15] | outcome [16]
active: activation [1] 57% | potentiation [3] 22% | potentiation [4] 14%

CN(C)C(CNC(=O)c1cnc(Cl)c(Cl)c1)c1ccccc1 (stereo not given)
active: activation [1] 169% | activation [2] 151% | activation [10] 30.5%
inactive: outcome [3] | outcome [4] | outcome [5] | outcome [6] | outcome [7] | outcome [8] | outcome [9] | outcome [11] | outcome [12] | outcome [13] | outcome [14] | outcome [15] | outcome [16]

CN(C)C(CNC(C(=O)Nc1ccc(F)cc1)c1ccccc1)c1ccccc1 (stereo not given)
active: activation [1] 126% | activation [2] 68%
inactive: outcome [3] | outcome [4] | outcome [5] | outcome [6] | outcome [7] | outcome [8] | outcome [9] | outcome [10] | outcome [11] | outcome [12] | outcome [13] | outcome [14] | outcome [15] | outcome [16]

Cc1onc(-c2ccccc2)c1C(=O)NC(=S)NNC(=O)c1ccco1
inactive: outcome [2] | outcome [3] | outcome [4] | outcome [5] | outcome [6] | outcome [7] | outcome [8] | outcome [9] | outcome [11] | outcome [13] | outcome [14] | outcome [15] | outcome [16]
active: activation [1] 142% | activation [10] 30.5% | activation [12] 51.5%
